Sampled rows, rich in hits. Any-hit rate of the full collection: about 2.4%.
Cruzain noTriton = cruzain (T. cruzi) inhibition without detergent; P25779; purified cruzain, Z-FR-AMC fluorescence, no detergent; Potency, µM, without a hit: max response, negative = inhibition, most hits filed as inhibitors; hit rate 2.3% among 200,000;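 note: plate controls were enzyme without inhibitor for no effect and buffer without enzyme for full effect; nearly all actives have a fitted effect of over 40% in size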
Target sequence (P25779 123-467 limits assumed): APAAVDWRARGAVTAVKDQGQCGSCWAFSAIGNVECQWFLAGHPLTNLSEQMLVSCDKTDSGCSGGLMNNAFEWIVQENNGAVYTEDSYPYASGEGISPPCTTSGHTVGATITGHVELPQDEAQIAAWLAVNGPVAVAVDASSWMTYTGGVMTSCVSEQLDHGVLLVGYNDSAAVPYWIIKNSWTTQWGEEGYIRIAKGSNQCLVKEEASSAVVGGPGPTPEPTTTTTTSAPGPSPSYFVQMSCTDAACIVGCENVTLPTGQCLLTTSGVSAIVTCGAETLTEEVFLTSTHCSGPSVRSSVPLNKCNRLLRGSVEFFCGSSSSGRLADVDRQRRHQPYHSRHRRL
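Purified cruzain at 1.5 nM, pre-incubated 15 min with compound at room temperature in 100 mM sodium acetate pH 5.5, 5 mM DTT, 0.00005% Triton X-100. Reaction started with 2 uM Z-FR-AMC; AMC fluorescence increase over 60 s gives rate.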
Cruzain inh Det = cruzain (T. cruzi) inhibition with detergent. P25779. purified cruzain, Z-FR-AMC fluorescence, 0.01% Triton. Potency, µM, for the others: max response, negative = inhibition, usual class: inhibitors. hit rate 0.43% among 200,000. AID 1478;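 note: plate controls were neutral wells for no effect and buffer without enzyme for full effect; nearly all actives have a fitted effect of over 40% in size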
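Detergent-containing arm of a paired screen for aggregation-based inhibition: 0.01% Triton X-100 present. Cruzain at 1.5 nM cleaved 2 uM Z-FR-AMC at pH 5.5 with 5 mM DTT; AMC fluorescence gain over 60 s measured activity.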
Numbers without * were called inactive; ? = inconclusive. Calls come from the whole dose curve; as a rule, active = well fitted curve in the direction sought with a large enough effect; inconclusive = small, poorly fitted or top-dose-only effect, or another doubt; inactive = no such curve, though single readings can be large; an effect the other way counts as inactive or inconclusive. Potency is the fitted concentration of half-maximal effect.

SMILES | Cruzain noTriton | Cruzain inh Det
Cc1ccc(C(=O)COC(=O)CNC(=O)c2ccc(N3C(=O)c4ccccc4C3=O)cc2)cc1C | -7% | -2%
c1ccc(C2Nc3ccccc3-c3nc4ccccc4n32)cc1 (configuration not stated) | ? | -1%
CC1CCN(C(=O)Cn2cc(SCC(=O)NCc3ccccc3Cl)c3ccccc32)CC1 | 3% | -1%
CC(C)Oc1ccc(CNC(=O)CCn2c(=O)c3cccn3c3ccc(F)cc32)cc1 | -2% | -8%
COC(=O)c1cc2sc(Cl)cc2n1CC(=O)Nc1cc(OC)cc(OC)c1 | 18% | -2%
COc1ccc(CNc2nc3c(-c4ccc(C)cc4)nnn3c3ccccc23)cc1 | 15% | -3%
COc1cc2c(cc1NC(=O)COc1ccc(Cl)cc1)oc1ccccc12 | -1% | -2%
O=C(CCN1CCCCC1)c1csc2ccccc12 | 2.5µM* | -23%
Cc1occc1C(=O)N=Nc1c(O)[nH]c2ccc(Br)cc12 | 13µM* | -3%
COc1ccc([N+](=O)[O-])cc1NS(=O)(=O)c1ccccc1 | 0% | -7%
COC(=O)c1c(SCC(=O)Nc2ccccc2OC)[nH]c2ccccc2c1=O | -25% | -10%
COc1ccc(-c2csc3ncnc(Nc4ccc(OC)c(OC)c4)c23)cc1 | 8% | -3%
Cc1ccc(C)c(NC(=O)C2CCCN(c3nc4ccccc4s3)C2)c1 (configuration not stated) | -8% | -2%
CCOCN(C(=O)Cn1cnc2cc(C)c(C)cc21)c1c(C)cccc1CC | ? | -8%
COc1ccc(-c2coc3cc4oc(=O)cc(C)c4cc23)cc1F | -27% | 3%
COC(=O)c1ccc(-c2csc(NC(=O)c3ccc(S(=O)(=O)N4CCc5ccccc5C4)cc3)n2)cc1 | 6.3µM* | 1%
CCOc1ccccc1-n1c(SCC(=O)Nc2ccc(CC)cc2)nc2n[nH]c(C)c2c1=N | 6.3µM* | 1%
CSc1ccc(/C=C(/NC(=O)c2ccc(C)cc2)C(=O)Nc2cccc(C)c2)cc1 | 6.3µM* | -6%
C=CCN(CC=C)S(=O)(=O)c1ccc(NC(=S)NC(=O)/C=C/c2ccc(C)cc2)cc1 | 25µM* | -1%
CCc1ccc(C(=O)Nc2cccc(-c3nc4cc(C(C)C)ccc4o3)c2)cc1 | -10% | 0%
CC(=O)[C@@H]1[C@@H]2C(=O)N(C3CCCCC3)C(=O)[C@@H]2C2c3ccccc3C=CN21 (some centres not stated) | -15% | 1%
C(=C\c1ccccc1)/C=N/Nc1nc(N2CCCCC2)nc(N2CCCCC2)n1 | 4µM* | 1%
CSc1ccc(C(=O)Nc2ccc(-c3nc4ccccc4s3)c(O)c2)cc1 | 2% | 1%
COCCCNC(=O)C1CCN(Cc2cc3ccccc3n2Cc2cccc(Cl)c2)CC1 | 6% | 0%
CCOc1ccc(S(=O)(=O)c2cn(Cc3cc(C)ccc3C)c3ccc(OCC)cc3c2=O)cc1 | 16µM* | -4%
SMILES | Cruzain noTriton | Cruzain inh Det
O=C(CSc1nc2ccccc2o1)Nc1nc(-c2ccccc2)c(-c2ccccc2)s1 | 13µM* | -1%
COc1ccc(NC(=O)C(c2ccccc2)N(C)C(=O)/C=C\c2ccc3c(c2)OCO3)cc1 (configuration not stated) | -13% | -6%
O=C(Nc1nc(-c2ccccc2)cs1)C1CCCN(S(=O)(=O)c2ccccc2)C1 (configuration not stated) | 20µM* | 5%
CN(CCOc1ccc(-c2ccn(S(=O)(=O)c3cccc4ccccc34)n2)cc1)c1ccccn1 | 25µM* | -1%
COc1ccc(-c2csc(NC(=O)c3ccc(S(=O)(=O)N4CCc5ccccc5C4)cc3)n2)c(OC)c1 | 4µM* | -2%
O=C(Nc1nc(-c2ccccc2)cs1)c1ccc(S(=O)(=O)N2CCc3ccccc32)cc1 | 6.3µM* | -1%
CCOC(=O)c1sc(NC(=O)/C=C/c2c(F)cccc2Cl)nc1C | 13µM* | -8%
Cc1nc2nc(-c3ccc(Cl)cc3Cl)nn2c(C)c1CCC(=O)Nc1ccc(F)cc1 | -4% | -1%
CSc1ccc(CCNC(=O)CCc2c(C)nc3c(-c4ccccc4)c(C)nn3c2C)cc1 | ? | -1%
COc1cc(OC)c(NC(=O)N2CCc3c([nH]c4ccccc34)C2c2ccccc2F)cc1Cl (configuration not stated) | 16µM* | -4%
COc1ccc(/C=C\c2onc(C)c2S(=O)(=O)N2CCC(C(=O)Nc3cccc(Cl)c3)CC2)cc1 | 7.9µM* | -3%
CN(C)S(=O)(=O)c1ccc(C(=O)Nc2nc(-c3cccs3)cs2)cc1 | 9% | -7%
COc1ccc(CCNC(=O)c2cc3c(=O)n4cccc(C)c4nc3n(Cc3ccncc3)c2=N)cc1 | 13% | 1%
COc1ccccc1N=Cc1nc(-c2ccccc2)oc1OC(C)=O | 20µM* | 25µM*
COc1cccc(Nc2ncc3nc(-c4cccs4)c(=O)n(-c4ccccc4)c3n2)c1 | 6.3µM* | 1%
CC(=O)Nc1ccc(NC(=O)c2cc(-c3ccc4c(c3)OCCO4)on2)cc1 | -8% | 0%
CCN(CC)c1nc(SCC(=O)O)nc(N(CC)CC)n1 | -2% | 3%
CCCCCn1c(CCCNC(=O)c2ccccc2)nc2ccccc21 | 4% | -2%
CCOC(=O)c1c(C)[nH]c(CCC(=O)Nc2c(Cl)cc(OC)cc2OC)c1C | -12% | -1%
COc1ccc(C2=NN(c3nc(-c4ccccc4)c(CC(=O)O)s3)C(c3ccco3)C2)cc1 (configuration not stated) | 13µM* | 16µM*
Cc1ccc(S(=O)(=O)N(CC(=O)N=Nc2c(O)[nH]c3ccccc23)c2cccc(C)c2)cc1 | -22% | -1%
Cc1c(C)n(Cc2ccccc2)c2ccc(C(=O)N3CCN(c4ccccc4)CC3)cc12 | ? | -2%
O=C(Nc1ccc(Br)cc1)c1cc(-c2cccs2)nc2ccccc12 | -2% | -6%
Cc1ccc2c(C)c(C(=O)N3CCC(c4nc5ccccc5s4)CC3)oc2c1C | 3% | -7%
Cc1ccc(S(=O)(=O)N/N=C2/CC(c3ccccc3)Oc3ccccc32)cc1 (configuration not stated) | 25µM* | -3%
SMILES | Cruzain noTriton | Cruzain inh Det
Cc1nn(Cc2ccc(C(=O)n3cccn3)o2)c(C)c1Br | 1% | -7%
O=C(/C=C1\NC2(CCCC2)Cc2ccccc21)C(=O)N/N=C/c1ccccc1O | 25µM* | 1%
CCOC(=O)c1c(NC(=O)c2cc3n(n2)C(C(F)(F)F)CC(c2ccccc2)N3)sc(C)c1C (configuration not stated) | 16µM* | -2%
Cc1c(C(=O)Nc2cccc(C(F)(F)F)c2)oc2ccc3c(c12)C(=O)CC(C)(C)O3 | 8% | -4%
CC(=O)OCC1OC(Oc2cc(OC(C)=O)c3c(=O)cc(-c4ccc(OC(C)=O)c(OC(C)=O)c4)oc3c2)C(OC(C)=O)C(OC(C)=O)C1OC(C)=O (configuration not stated) | ? | 1%
O=C(NCCc1ccc(Cl)cc1)c1ccc2c(c1)N(Cc1cccc(Cl)c1)C(=O)c1ccccc1S2(=O)=O | 10µM* | 1%
CN(c1ncnc2onc(-c3cccc(Cl)c3)c12)C1CCCCC1 | -2% | -5%
Cc1ccccc1C1CC(=O)Oc2ccc(O)cc21 (configuration not stated) | -13% | 1%
COc1ccc(OC)c(NC(=O)c2ccc3c(=O)n(CCc4ccccc4)c(=S)[nH]c3c2)c1 | 10µM* | 1%
Cc1ccc2c(c1)N(C(=O)N1CCC(C(=O)NCCc3ccc(Cl)cc3)CC1)CC(C)O2 (configuration not stated) | 2% | -4%
O=C(CSc1nc2ccccc2c(=O)n1-c1ccccc1)NCc1ccc2c(c1)OCO2 | -1% | 1%
